Source: PubChem BioAssay AID624331 (National Center for Advancing Translational Sciences (NCATS), 2012)
Inconclusive results are not listed. A number with no mark means an inactive call. Calls follow the shape of the dose curve; as a rule, active = well fitted activation curve with a large enough effect; inconclusive = small, poorly fitted or top-dose-only effect; inactive = no such curve, though single readings can be large or run the other way.

Assay: qHTS assay for re-activators of p53 using a Luc reporter: Hit Validation with no p53 Expressed; also: 0% is about no effect
Settings: p53-null cells, luciferase reporter counter-screen; series mostly up to 46.1 µM; activity change, positive = activation: at the top concentration
Excerpt: The p53 tumor suppressor plays a key role in suppression of tumorigenesis and in human carcinogenesis. It is frequently found inactivated in human cancers, mainly by point mutation. These point mutations are found in a wide variety of human cancers and a majority of them affect the DNA binding domain of the protein. The point mutations either alter native p53 conformation or abolish DNA contact. Additionally, cancer cells with p53 mutations are more resistant to chemo-radiation therapies.
This counter screen was run against the hits identified from the primary screen. It uses a cell line that was not transfected with p53. Compounds that show activity in this counter screen show unspecific activation of the assay system and are excluded from further consideration.
NIH Chemical Genomics Center [NCGC]
NIH Molecular Libraries Probe Production Centers Network [MLPCN]
Assay Provider (PI): Yi Sung, University of Michigan at Ann Arbor
5ul of 1000 cells per well are dispensed in all wells except column 4, into white solid-bottom TC-treated Kalypsys plates. The cells are kept in Opti-MEM and supplemented with 10% FBS and dispensed using a Multidrop (Thermo). Then using the Kalypsys pin-tool, 23nl of compounds are pinned. The compounds are starting concentration at 10mM, with 1:5 dilution, 4 points, and the control compound nocodazole is pinned in column 1 at 25mM, 1:3 dilution, in duplicate, 25mM nocodazole is pinned in column 2. Please note, all concentrations are working concentrations. 5ul of 1pM purified luciferase enzyme is dispensed using the Kalypsys dispenser in column 4. Plates are incubated for 24 hrs at 37 deg C, 5% CO2, and 95% humidity. Then 4ul of the detection reagent Amplite (ABD Bioquest) is added using the Kalypsys dispenser. Plates are incubated for 10 min at ambient room temperature and are then read on the ViewLux (Perkin Elmer) using a clear filter for a luminescent read-out.

| SMILES | activity change, positive = activation [%] |
| --- | --- |
| N=C1c2ccccc2CN1CC(=O)c1ccccc1 | 60.3 |
| N#Cc1cc2c(nc1SCC(=O)Nc1cc(Cl)ccc1Cl)C1CCN2CC1 | -10.3 |
| O=C(N/N=C/c1c(O)n(C2CC2)c(=S)[nH]c1=O)c1ccccc1 | 38.9 |
| N#Cc1cc2c(nc1SCC(=O)Nc1ccc(Cl)cc1)C1CCN2CC1 | -5.62 |
| COC(=O)C1=C(c2ccc(F)cc2OCc2ccccc2)C[C@@H]2CC[C@H]1N2C(=O)NCCOc1ccc(OC)cc1 | -31 |
| COc1ccc(NC(=O)C2C3CCC(O3)C2C(=O)O)c(OC)c1 (configuration not stated) | 13.5 |
| COc1ccc(CN2CCNCC2)cc1 | -27.3 |
| CC1CCCCC1NC1CCN(C)CC1 (configuration not stated) | 8.27 |
| C=C(C)C(Cc1c(OC)ccc(C(=O)/C=C/c2ccc(O)cc2)c1O)OO (configuration not stated) | 12.7 |
| O=C(N/N=C/c1c(O)n(Cc2ccccc2)c(=O)[nH]c1=O)c1ccccc1 | -23.5 |
| CN(C)P(=O)(C(Cl)=C(N1CCCCC1)N1CCCCC1)N(C)C | 56.7 |
| O=C(c1cc2c(s1)CCCC2)N1CCC2(CC1)OCCO2 | -22.7 |
| Nc1c(C(=O)NCc2ccco2)c2nc3ccccc3nc2n1Cc1ccc(F)cc1 | -16.3 |
| Nc1ccccc1N=Cc1c(O)n(CCC2=CCCCC2)c(=O)[nH]c1=O | -35.9 |
| Cc1cc(N2C(=O)C3CCCN3C2c2sccc2C)no1 (configuration not stated) | -7.66 |
| COC(=O)C1=C(c2cccc(C#N)c2)C[C@@H]2CC[C@H]1N2C(=O)NC1CC1 | -26.1 |
| CCCCCCOc1ccc(CN2CCN(C)CC2)cc1 | 83.8 |
